Assay results: paper PMC5540273 (PLoS ONE, 2017)
Like-named read-outs stand apart in the source and are kept apart here.

Experiments:
[1] = system: WNK1; conditions: concentration: 1 μM,replicates: in singlicate; n = 1
[2] = system: WNK2; conditions: concentration: 1 μM,replicates: in singlicate; n = 1
[3] = system: WNK3; conditions: concentration: 1 μM,replicates: in singlicate; n = 1
[4] = system: WNK4; conditions: concentration: 1 μM,replicates: in singlicate; n = 1
[5] = system: T1, YANK1; conditions: concentration: 1 μM,replicates: in singlicate; n = 1
T1 construct: gene STK32A

[6] = system: T2, YANK3; conditions: concentration: 1 μM,replicates: in singlicate; n = 1
T2 construct: gene STK32C

[7] = system: T3, YES; conditions: concentration: 1 μM,replicates: in singlicate; n = 1
T3 construct: gene YES1

[8] = system: T4, YSK1; conditions: concentration: 1 μM,replicates: in singlicate; n = 1
T4 construct: gene STK25

[9] = system: T5, YSK4; conditions: concentration: 1 μM,replicates: in singlicate; n = 1
T5 construct: gene MAP3K19

[10] = system: ZAK; conditions: concentration: 1 μM,replicates: in singlicate; n = 1
[11] = system: ZAP70; conditions: concentration: 1 μM,replicates: in singlicate; n = 1
[12] = system: T6, p38-alpha; conditions: n = 1
T6 construct: gene MAPK14

[13] = system: T7, p38-beta; conditions: concentration: 1 μM,replicates: in singlicate; n = 1
T7 construct: gene MAPK11

[14] = system: p38-delta; conditions: concentration: 1 μM,replicates: in singlicate; n = 1
[15] = system: T8, p38-gamma; conditions: concentration: 1 μM,replicates: in singlicate; n = 1
T8 construct: gene MAPK12

[16] = system: T9, YANK2; conditions: concentration: 1 μM,replicates: in singlicate; n = 1
T9 construct: gene STK32B

[17] = concentration: 1 μM,replicates: in singlicate
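Further: KINOMEscan kinase panel screen.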

Structure (SMILES)	%Inh [1] [%]	%Inh [2] [%]	%Inh [3] [%]	%Inh [4] [%]	%Inh [5] [%]	%Inh [6] [%]	%Inh [7] [%]	%Inh [8] [%]	%Inh [9] [%]	%Inh [10] [%]	%Inh [11] [%]	%Inh [12, 17] [%]	%Inh [13] [%]	%Inh [14] [%]	%Inh [15] [%]	%Inh [16] [%]	%Inh ([12]; 1 µM) [%]
CCN(CC)CCOc1ccc(Nc2ncc3cc(-c4c(Cl)cccc4Cl)c(=O)n(C)c3n2)cc1 [SB-601273]	26	86	66	42	95.1	27	100	37	99.2	94.2	63	100	98.1	16	18		
O=C(NCCCN1CCOC1=O)c1cnc(NCc2cc(Cl)ccc2Cl)nc1NC1CCCC1	0	0	0	18	0	2	31	0	11	10	0	9	0	44	1	0	
Cl.Cl.Nc1nc(-c2ccc3c(N)n[nH]c3c2)cc(N2CCCC(NC(=O)c3ccccc3)C2)n1 (centres unmarked) [GSK2286775]	37	10	19	0	0	0	14	22	36	100	0	0	0	21	21	0	
CCN(CC)CCCCNc1ncc2cc(-c3c(Cl)cccc3Cl)c(NC(=O)NC(C)(C)C)nc2n1	0	51	0	0	53	0	94.6	58	49	1	0	98.2	81	28	26	32	
Cl.Cl.NC[C@H](Cc1ccc(C(F)(F)F)cc1)NC(=O)c1cc(Br)c(-c2ccnc3[nH]ccc23)s1 [GSK1487252]	10	0	13	39	56	13	19	30	88	0	0	0	0	12	38	69	
Cc1ccc(-n2nc(C(C)(C)C)cc2NC(=O)Nc2ccc(OCCN3CCOCC3)c3ccccc23)cc1 [GW839464]	0	1	0	0	0	0	32	0	0		0		56	90.5		0	
Cl.Oc1cc(-c2nc(-c3ccccc3)[nH]c2-c2ccncc2)ccc1Cl [SB-386023]	0	0	0	38	0	0	31	0	0	25	15		26	0	36	26	85
Cc1ccc2c(-c3ccncc3)c(-c3ccc(F)cc3)nn2c1.Cl [GW461484]	0	0	26	22	31	12	0	7	0	14	0	99.9	39	13	12	15	
CNC(=O)c1ccccc1Sc1ccc2c(/C=C/c3ccccn3)n[nH]c2c1	0	11	0	0	19	0	0	0	78	53	0	5	15	10	25	0	
NC(=O)c1cc(-c2ccccc2)cc2c(C3CCNCC3)c[nH]c12 [GSK301362]	11	6	17	41	4	26	24	1	50	0	0	0	0	35	0	0	
CN(C)CCOc1ccc(-c2cc(-c3c[nH]nc3-c3ccccn3)ccn2)cc1 [GW835314]	9	13	0	0	89	0	55	0	28	60	11	16	4	0	27	0	
Cc1occc1-c1nc(N)c(OC[C@@H](N)Cc2c[nH]c3ccccc23)cc1-c1cc2c(C)n[nH]c2cn1 [GSK1660450]	0	5	0	0	96.6	93.1	40	57	99.7	31	0		0	22	24	95.2	
CN(C)CC(O)COc1ccc(Nc2nccc(-c3cnn4nc(N5CCOCC5)ccc34)n2)cc1 (centres unmarked) [GW767488]	18	0	18	0	29	0	0	17	90	14	36	6	23	38	73	0	
C[C@@H]1CCN(C(=O)CC#N)C[C@@H]1N(C)c1ncnc2[nH]ccc12	0	0	0	0		0	0	0	8	0	0	1	13			0	
C=CC(=O)Nc1cc2c(Nc3ccc(F)c(Cl)c3)ncnc2cc1OCCCN1CCOCC1 [GW781483]	16	0	20	0	17	0	15	0	49	0	31	19	0	20	0	0	
CC(C)N1C(=O)Cc2cc(Nc3ncc(C(F)(F)F)c(NCc4cccc(S(C)(=O)=O)c4)n3)ccc21	0	1	0	23	6	0	9	0	99.8	0	62	96.4	2	0	0	0	
CCn1c(-c2nonc2N)nc2c(C#CC(C)(C)O)nc(OCCN)cc21.Cl.Cl [GSK902056]	12	24	28	2	12	35	19	0	99.7	14	0	0	0	16	0	0	
Cc1n[nH]c2ccc(-c3cc(OC[C@@H](N)Cc4ccccc4)cnc3-c3ccoc3)cc12.O=C(O)C(F)(F)F.O=C(O)C(F)(F)F [GSK507358]	8	11	0	6	72	47	22	22	99.8	0	0		0	50	33	90.5	
CC(C)Nc1cc(-c2ccc3c(N)n[nH]c3c2)nc(N)n1 [GSK2221681]	0	0	0	0	37	2	4	14	41	0	0	0	0	1	2	0	
Cl.Cl.NC[C@H](CC1CCCCC1)NC(=O)c1cc(Br)c(-c2ccnc3[nH]ccc23)s1 [GSK1581427]	0	3	5	0	42	18	1	0	99.6	0	0	0	0	4	0	0	
Cc1cc2cn[nH]c2cc1-c1cccc2c(N)c(C(N)=O)nnc12	21	3	23	11	26	0	0	0	71	21	32	0	2	0	52	0	
COc1ccc(C[C@@H](CN)NC(=O)c2cc(Br)c(-c3ccnc4[nH]ccc34)s2)cc1.Cl.Cl [GSK1389063]	11	32	5	0	71	50	22	100	99.6	0	0	0	0	46	0	46	
Nc1nc(Nc2ccccc2)cc(-c2ccc3c(N)n[nH]c3c2)n1 [GSK2225749]	5	0	7	0	15	6	0	0	46	3	0	0	0	0	0	0	
C[C@H]1Oc2cc(cnc2N)-c2c(nn(C)c2C#N)CN(C)C(=O)c2ccc(F)cc21	0	2	0	0	0	3	2	0	0	0	0	9	18	0	5	12	
O=C(NCCNc1ccnc(NCc2ccc(F)cc2)n1)c1cc2ccccc2s1 [GSK1379944]	10	1	4	3	19	7	11	0	27	14	0	77	0	40	0	0	
Cc1cc(C(=O)Nc2ccc(Oc3ccc4nc(NC(=O)C5CC5)cn4n3)cc2)nn1-c1ccccc1	0	0	0	10	0	0	25	1	1	48	0	11	27	0	52	3	
C[C@@H](Oc1cc(-c2cnn(C3CCNCC3)c2)cnc1N)c1c(Cl)ccc(F)c1Cl	11	46	0	8	6	0	17	0	72	4	10	2	25	30		0	
